The list is not random: actives were taken first. Their share in the collection is about 1.1%.
BAP1 inh: inhibitors of BAP1 deubiquitinase, primary screen, biochemical, Ub-AMC fluorescence, kinetic; calls only at 20 µM; AID 436, 2006; recombinant BAP1, Ub-AMC hydrolysis fluorescence kinetic; stronger effect = lower value; actives 0.48% (n = 72,000);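 active = activity remaining at or below 50% of control, provided the compound also passes the data quality filters; inactive = the rest, including low values that fail the filters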
HePTP inhibitor: inhibitors of human HePTP phosphatase, primary screen, biochemical, absorbance, leukemia target. Tyrosine-protein phosphatase non-receptor type 7 (Homo sapiens), P35236. recombinant HePTP phosphatase activity, OD absorbance. inhibition, % at 20 µM. actives 0.64% (n = 110,000). AID 521, 2006; in the data active = inhibition above about 50%; inconclusive = no clear call, values can overlap the other calls
FXIIa mix inh: human factor XIIa inhibitors, primary screen, biochemical, pooled compound mixtures, fluorogenic substrate. AID 684, 2007. purified FXIIa. actives 0.2% (n = 62,000). inhibition, % at 5 µM. Coagulation factor XII (Homo sapiens), P00748
CatG inh: human cathepsin G inhibitors, primary screen, biochemical, pooled compound mixtures, AMC fluorescence | inhibition, % at 5 µM (by protocol) | purified enzyme, AMC-tetrapeptide fluorescence | actives 0.2% (n = 62,000);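 active = inhibition above 20% in each of the two mixture wells holding the compound; inactive = inhibition of 20% or less in either well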
FXIa mix inh: FXIa protease inhibitors in compound pools, primary screen, biochemical, 10-compound mixtures. Coagulation factor XI (Homo sapiens), P03951. purified FXIa, fluorogenic substrate, pooled mixtures. inhibition, % at 5 µM. actives 0.19% (n = 62,000). AID 680, 2007;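 note: each value is inhibition by a whole ten-compound pool holding the compound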
C1s block: complement C1s protease inhibitors, primary screen, biochemical, 10-compound mixtures; mean inhibition % of two 10-compound mixtures (stronger effect = higher value), % at 5 µM (by protocol); actives 0.16% (n = 62,000); Complement C1s subcomponent (Homo sapiens), P09871; purified C1s, fluorogenic AMC substrate, pooled mixtures;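 active = inhibition above 20% in each of the two 10-compound mixture wells holding the compound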
Target sequence (P09871 16-437 limits assumed): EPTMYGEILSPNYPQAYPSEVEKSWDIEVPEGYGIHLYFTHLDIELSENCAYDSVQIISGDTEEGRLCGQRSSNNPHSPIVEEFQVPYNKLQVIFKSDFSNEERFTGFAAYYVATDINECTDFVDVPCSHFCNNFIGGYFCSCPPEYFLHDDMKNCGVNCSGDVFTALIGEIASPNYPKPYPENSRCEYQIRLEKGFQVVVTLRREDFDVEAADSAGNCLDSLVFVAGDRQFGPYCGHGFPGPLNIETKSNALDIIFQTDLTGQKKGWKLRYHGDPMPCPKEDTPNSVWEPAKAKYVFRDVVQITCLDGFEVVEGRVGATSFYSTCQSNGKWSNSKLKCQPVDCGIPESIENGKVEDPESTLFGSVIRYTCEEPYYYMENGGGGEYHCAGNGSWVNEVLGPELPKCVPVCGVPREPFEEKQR
Target sequence (P09871 438-688 limits assumed): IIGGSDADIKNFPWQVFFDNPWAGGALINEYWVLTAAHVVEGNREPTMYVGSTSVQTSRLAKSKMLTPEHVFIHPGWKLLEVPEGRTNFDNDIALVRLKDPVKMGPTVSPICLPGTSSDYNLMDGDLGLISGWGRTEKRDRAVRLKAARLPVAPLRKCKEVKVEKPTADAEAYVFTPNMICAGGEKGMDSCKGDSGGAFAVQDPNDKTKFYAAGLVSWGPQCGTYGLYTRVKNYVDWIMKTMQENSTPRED
BAP1 inh conf: BAP1 deubiquitinase inhibitors, hit retest, confirmation, orthogonal assay, biochemical, Ub-ethyl ester substrate, HPLC readout. % of control activity, % at 20 µM. purified BAP1, Ub-ethyl ester hydrolysis; stronger effect = lower value. actives 8% (n = 310). shares compounds with BAP1 inh. AID 753, 2007;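 active = percent of control activity at or below 60%; inconclusive = HPLC trace unusable from injection failure or solvent front hiding peaks; inactive = the rest, plus ubiquitin peak ratio over a set limit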
Each line names hits and unclear results; the compound was inactive in the other large screens (follow-up assays come after a bar, where shown). Cut-off read from the data, not from the text of the source, unless noted: active = inhibition above about 20% (passing the limit was not always enough); inactive = the rest.

O=C(c1ccccc1F)N1CCN(c2cc(N3CCOCC3)c(F)cc2[N+](=O)[O-])CC1	none (no result: BAP1 inh, FXIIa mix inh, CatG inh, FXIa mix inh, C1s block)
O=C(CCS(=O)(=O)c1ccccc1)Nc1nc2c(s1)COc1ccccc1-2	BAP1 inh active | BAP1 inh conf inactive
Cc1ccc(C)c(S(=O)(=O)N2CCC(c3nc4c(nnn4Cc4ccc(F)cc4)c(=O)[nH]3)CC2)c1	BAP1 inh active | BAP1 inh conf inactive
Cc1ccc(-c2cc(C(F)F)n3ncc(C(=O)NCc4ccco4)c3n2)cc1	none (not shown: BAP1 inh)
CCn1c(=O)c(C(=O)NCCc2ccccc2)c(O)c2ccccc21	BAP1 inh active | BAP1 inh conf inactive
CCOC(=O)/C(C#N)=C\c1ccc(F)cc1	none (no result: BAP1 inh, FXIIa mix inh, CatG inh, FXIa mix inh, C1s block)
CCCCCSc1nc2c(cnn2-c2ccccc2)c(=O)[nH]1	BAP1 inh active | BAP1 inh conf inactive
Cc1ccc(N2C(=O)C3CCCCC3C2=O)cc1Cl (stereo not drawn)	none (no result: BAP1 inh, FXIIa mix inh, CatG inh, FXIa mix inh, C1s block)
CCOC(=O)c1c(NC(=O)c2nn(CC)cc2Br)c(C#N)nn1-c1ccccc1	BAP1 inh active | BAP1 inh conf inactive
Cc1nc2n(n1)C(c1ccccc1)C1=C(CC(c3ccco3)CC1=O)N2 (stereo not drawn)	BAP1 inh active | BAP1 inh conf inactive
O=C1NC(=O)N(c2ccc(Cl)cc2)C(=O)/C1=C/c1cccc(C(F)(F)F)c1	none (no result: BAP1 inh, FXIIa mix inh, CatG inh, FXIa mix inh, C1s block)
Nc1nonc1C(=O)N/N=C/c1cccc(Br)c1	none (no result: BAP1 inh, FXIIa mix inh, CatG inh, FXIa mix inh, C1s block)
O=C(Nc1nnc(-c2ccco2)s1)C1CCN(S(=O)(=O)c2ccc(Cl)cc2)CC1	BAP1 inh active | BAP1 inh conf inconclusive
CCn1c(=O)cc(OCC(=O)N2CCN(C(=O)c3ccco3)CC2)c2ccccc21	none
Cc1nc(Nc2cccc(C(F)(F)F)c2)nc2c1C(=O)CC(C)C2 (stereo not drawn)	BAP1 inh active | BAP1 inh conf inactive
CCOC(=O)c1c(NC(=O)CSc2nc(C)cc(C)c2C#N)sc(C(C)=O)c1C	BAP1 inh active | BAP1 inh conf inactive
O=C(NC12CC3CC(CC(C3)C1)C2)c1cc2nc(-c3ccco3)cc(C(F)(F)F)n2n1	BAP1 inh active | BAP1 inh conf inactive
O=C1NN(c2ccccc2)C(=O)/C1=C\c1ccccc1O	none (no result: BAP1 inh, FXIIa mix inh, CatG inh, FXIa mix inh, C1s block)
Cc1cccc(C)c1NC(=O)Nc1c(C)cccc1C	none (no result: BAP1 inh, FXIIa mix inh, CatG inh, FXIa mix inh, C1s block)
Cc1ccc(Cn2nnc3c(=O)[nH]c(C4CCN(S(=O)(=O)c5cc(C)ccc5C)CC4)nc32)cc1	BAP1 inh active | BAP1 inh conf inactive
COc1ccccc1N1CCN(C(=O)CSc2nc(-c3ccco3)cc(C(F)(F)F)n2)CC1	BAP1 inh active | BAP1 inh conf inactive
COc1ccc(-c2cc(C(F)(F)F)n3nc(C(=O)NCc4ccco4)cc3n2)cc1	BAP1 inh active | BAP1 inh conf inactive
Cc1nc(N2CCN(c3ccccc3)CC2)nc2c1C(=O)CC(c1ccccc1)C2 (stereo not drawn)	BAP1 inh active | BAP1 inh conf inactive
COc1cc(C(=O)N2CCN(C(=O)c3ccncc3)CC2)cc(OC)c1OC	none (no result: BAP1 inh, FXIIa mix inh, CatG inh, FXIa mix inh, C1s block)
Cc1ccsc1C1CC(=O)NC(SCc2ccccc2)=C1C#N (stereo not drawn)	none (no result: BAP1 inh, FXIIa mix inh, CatG inh, FXIa mix inh, C1s block)
Cc1ccc(O)c(N=CC2=C(O)c3ccccc3C2=O)c1	BAP1 inh active | BAP1 inh conf inactive
CCCOC(=O)C1=C(C)NC2=C(C(=O)CCC2)C1c1cccc(OC)c1OC (stereo not drawn)	BAP1 inh active | BAP1 inh conf 34
Cc1ccc(C)c(N2CCN(C(=O)CCCn3c(=S)[nH]c4cc5c(cc4c3=O)OCO5)CC2)c1	BAP1 inh active | BAP1 inh conf inactive
C=CCc1ccccc1OCCn1ccnc1	BAP1 inh active | BAP1 inh conf inactive
O=C(COc1ccccc1)NC1CCC(CC2CCC(NC(=O)COc3ccccc3)CC2)CC1 (stereo not drawn)	none (no result: BAP1 inh, FXIIa mix inh, CatG inh, FXIa mix inh, C1s block)
CCOC(=O)c1nn(-c2ccccc2)c(C#N)c1NC(=O)c1nn(CC)cc1Br	none
O=C(NCC1CCCO1)c1c(O)c2ccccc2[nH]c1=O (stereo not drawn)	BAP1 inh active | BAP1 inh conf inactive
CCSc1sccc1C1C(C#N)=C(N)N(c2cccnc2)C2=C1C(=O)CCC2 (stereo not drawn)	BAP1 inh active | BAP1 inh conf inactive
CCOC(=O)C1=C(O)/C(=C/c2ccc(O)cc2)SC1=Nc1ccc(Cl)cc1	none (no result: BAP1 inh, FXIIa mix inh, CatG inh, FXIa mix inh, C1s block)
Cc1cccc(C)c1NC(=O)Cn1nnc(-c2ccc(N3CCOCC3)cc2)n1	BAP1 inh active | BAP1 inh conf inactive
C#Cc1cccc(N2C(=O)c3ccc(C(=O)O)cc3C2=O)c1	none (no result: FXIIa mix inh, CatG inh, FXIa mix inh, C1s block)
Cc1nc(N2CCN(c3ccccc3)CC2)nc2c1C(=O)CC(C)C2 (stereo not drawn)	none
Cc1ccc(-c2cc(C(F)(F)F)n3ncc(C(=O)NCc4ccco4)c3n2)cc1	BAP1 inh active | BAP1 inh conf inconclusive
O=C(O)c1oc2ccc(Br)cc2c1-n1cccc1	BAP1 inh active | BAP1 inh conf inactive
Cn1c(-c2c(N)n(C3CCCC3)c3nc4ccccc4nc23)nc2ccccc21	BAP1 inh active | BAP1 inh conf inactive
CC(C)CNC(=O)c1cc(-c2cccs2)nc2ccccc12	none (no result: BAP1 inh, FXIIa mix inh, CatG inh, FXIa mix inh, C1s block)
O=C(COc1ccc(Br)cc1)N1CCCCC1	none (no result: BAP1 inh, FXIIa mix inh, CatG inh, FXIa mix inh, C1s block)
CCCN1C(=O)c2cc(C(=O)NC3CCCCCC3)ccc2C1O (stereo not drawn)	none (no result: BAP1 inh)
O=C(NCc1ccco1)c1cc2nc(-c3ccc4c(c3)OCO4)cc(C(F)(F)F)n2n1	BAP1 inh active | BAP1 inh conf 56
Cc1ccc(Cn2ncc3c(N4CCN(c5ccccc5C)CC4)ncnc32)cc1	BAP1 inh active, C1s block 22 | BAP1 inh conf inactive
O=C(NC1CCCCCC1)c1c(O)c2ccccc2[nH]c1=O	none
Cc1ccc2c(c1)c1c(n2CC(O)Cn2nc(C)c(Br)c2C)C(=O)CCC1 (stereo not drawn)	BAP1 inh active | BAP1 inh conf inactive
Clc1ccc(N=Cc2cccc(OCc3ccccc3)c2)cc1Cl	none (no result: BAP1 inh, FXIIa mix inh, CatG inh, FXIa mix inh, C1s block)
CCOC(=O)c1sc(=NC(=O)c2ccc(OC)c(OC)c2)n(C)c1C	BAP1 inh active | BAP1 inh conf inconclusive
CCCCCCn1c(SCCCC)nc2c1c(=O)[nH]c(=O)n2C	BAP1 inh active | BAP1 inh conf inactive
O=C(CSc1ccccc1C(=O)O)Nc1ccccc1	none (no result: BAP1 inh, FXIIa mix inh, CatG inh, FXIa mix inh, C1s block)
